# Inconclusive results are not listed. The source made the active and inactive calls. The call rests on the fitted dose curve; in most records, active means well fitted activation curve with a large enough effect in the repeat runs; inconclusive means weak or mixed curves; inactive means flat fitted curve, though single readings scatter.
# Assay: A CellTox Green Cytotoxicity Assay to monitor cytotoxicity in HepG2 cells - 16 hour (AID 1224876); further: nearly all actives have a fitted effect of over 45% in size
# Conditions: CellTox Green fluorescence; series mostly up to 76.8 µM; cytotoxicity increase: at the top concentration
# Source text: National Center for Advancing Translational Sciences [NCATS]
# NIH Chemical Genomics Center [NCGC]
# U.S. Environmental Protection Agency [EPA]
# National Institutes of Environmental Health Sciences [NIEHS]
# National Toxicology Program [NTP]
# Cell-based models are critical for drug discovery. Determining the natural cytotoxic effects resulting from test compounds is an essential research activity. A CellTox Green Cytotoxicity Assay to monitor cytotoxicity in real time of continues cell culture during 40 hours of the compound treatment was used to screen Tox21 10K library compounds in HepG2 cells. CellTox Green Cytotoxicity Assay is a nonlytic, homogeneous, biofluorescent method to measure cytotoxicity in cell culture after experimental manipulation. The assay system uses a proprietary asymmetric cyanine dye that is excluded from viable cells but preferentially stains the dead cell's DNA. […] Viable cells produce no appreciable increases in fluorescence. Therefore, the fluorescence signal produced by the binding interaction with dead cell DNA is proportional to cytotoxicity.
# The mixture of HepG2 cell suspension and reagents were dispensed at 600cells/6 ul/well in 1536-well tissue culture treated black solid bottom plates using a Multidrop dispenser. After the assay plates were incubated at a 37 C/5% CO2 incubator for 5 hours, 23 nL of compounds dissolved in DMSO, positive and negative controls was transferred to the assay plate by a pintool work station. The plates were incubated at 37 C for 40 hours. The fluorescence intensity were measured at 0h, 8h, 16h, 24h, 32h and 40h time points using ViewLux plate reader during compound treatment.
# On the % scale 0 is the no-effect control and ±100 the full control effect; potency means the concentration at half of the fitted maximal effect.
Structure (SMILES),cytotoxicity increase,Potency
O=C(O)CN(CCN(CC(=O)O)CC(=O)O)CCN(CC(=O)O)CC(=O)O,29.9% [at 15.8 µM] (inactive),
NS(=O)(=O)c1cc(-c2nn[nH]n2)c(NCc2cccs2)cc1Cl,8.91% [at 35.3 µM] (inactive),
CCCNC(C)C(=O)Nc1c(C)csc1C(=O)OC (stereo not given),-7.66% [at 35.3 µM] (inactive),
CO[C@@]1(NC(=O)CSCC#N)C(=O)N2C(C(=O)O)=C(CSc3nnnn3C)CS[C@@H]21,-6.23% [at 35.3 µM] (inactive),
O=C(CC(=O)C(F)(F)F)c1ccccc1,-12.6% (inactive),
O=C1C=CC(=O)O1,-11.8% (inactive),
OCCN1CCN(CCO)CC1,-0.228% (inactive),
CCCCC1CCC(=O)O1 (stereo not given),-8.43% (inactive),
CC(C)OC(C)C,-1.77% (inactive),
CCOC(=O)COc1ccc2c(c1)CC(NCC(O)c1cccc(Cl)c1)CC2 (stereo not given),,44 µM (active)
NC/C=C/C(=O)O,-8.03% [at 35.3 µM] (inactive),
NC(=O)Cc1cccc(C(=O)c2ccccc2)c1N,-16.8% [at 35.3 µM] (inactive),
COc1ccccc1N1CCN(CCCNc2cc(=O)n(C)c(=O)n2C)CC1,-10.7% [at 35.3 µM] (inactive),
CC(C)NCC(O)COc1ccc(CCOCC2CC2)cc1 (stereo not given),8.98% [at 35.3 µM] (inactive),
O=C1Nc2ccc([N+](=O)[O-])cc2C1=O,-1.81% (inactive),
COc1ccccc1OCC(O)COC(N)=O (stereo not given),-16.8% [at 35.3 µM] (inactive),
CN(CC1(C)CCCO1)S(=O)(=O)c1ccc(Cl)c(S(N)(=O)=O)c1 (stereo not given),1.47% [at 35.3 µM] (inactive),
CCOc1ccccc1N,-2.68% (inactive),
CC(C)CC(=O)OCc1ccccc1,1.9% (inactive),
NC(Cc1ccc(F)cc1)C(=O)O (stereo not given),8.03% [at 6.97 µM] (inactive),

Structure (SMILES),cytotoxicity increase,Potency
Cc1nc(N)nc(N)c1-c1ccc(Cl)c(Cl)c1,-0.429% [at 35.3 µM] (inactive),
CC(=O)N(CC(O)CN(C(C)=O)c1c(I)c(C(=O)NCC(O)CO)c(I)c(C(=O)NCC(O)CO)c1I)c1c(I)c(C(=O)NCC(O)CO)c(I)c(C(=O)NCC(O)CO)c1I (stereo not given),-2.29% [at 35.3 µM] (inactive),
CC(C)C(=O)OC/C=C/c1ccccc1,-2.83% (inactive),
C[C@@H]1CN(c2c(F)c(F)c3c(=O)c(C(=O)O)cn(C4CC4)c3c2F)C[C@H](C)N1,-10.9% [at 15.8 µM] (inactive),
CCCCN1C[C@H](O)[C@@H](O)[C@H](O)[C@H]1CO,1.02% [at 35.3 µM] (inactive),
CC(C)(C)C1CCCCC1=O (stereo not given),-0.797% (inactive),
CCOC(=O)CS,-12.2% (inactive),
Cc1c(C(=O)NCCO)[n+](=O)c2ccccc2n1[O-],-3.31% [at 35.3 µM] (inactive),
NCCC(O)(P(=O)(O)O)P(=O)(O)O,-15.6% [at 35.3 µM] (inactive),
COc1cc(Cl)ccc1Cl,8.74% (inactive),
CCCOc1ccc2c(c1)CC[C@@H]1[C@@H]2CC[C@]2(C)C(OC)CC[C@@H]12 (stereo not given in full),1.58% [at 35.3 µM] (inactive),
C[C@@H]1CN(c2c(F)c(N)c3c(=O)c(C(=O)O)cn(C4CC4)c3c2F)C[C@H](C)N1,-2.88% [at 15.8 µM] (inactive),
CCN(O)CC,2.47% (inactive),
CC1(C)C(=O)N(Cl)C(=O)N1Br,1.32% (inactive),
CCN(CC)CC1CCCCN1CC(=O)N1c2ccccc2C(=O)Nc2cccnc21 (stereo not given),13.2% [at 35.3 µM] (inactive),
C=CCc1cc(OC)c(O)c(C(=O)NCCO)c1,-14.4% [at 35.3 µM] (inactive),
O=Cc1ccc(F)c(Br)c1,0.241% (inactive),
c1ccc(CN(CC2=NCCN2)c2ccccc2)cc1,10.7% [at 35.3 µM] (inactive),
Cc1cc(S(=O)(=O)O)c(N)cc1Cl,1.42% (inactive),
O=c1oc2c(O)c(O)cc3c(=O)oc4c(O)c(O)cc1c4c23,1.02% [at 15.8 µM] (inactive),

# — PubChem BioAssay (Tox21)
